Screening results from PubChem.
In the library only some 7.4% were active in any assay of this set; here they are far more common.
Rab9 promoter act – qHTS Assay for Rab9 Promoter Activators; Huh7 Rab9 promoter-luciferase reporter, luminescence, 24 h; Potency, µM (series often up to 9.22 µM), for the others: top-dose activation, negative = inhibition, actives largely listed as activators; 320,000 compounds, 2.8% hits; AID 485297, 2010; also: % of control where 0% means no effect; nearly all actives have a fitted effect of over 60% in size
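Cells were plated at 1500 per well in reduced-serum medium with 10% FBS and left 2 h. Compound in DMSO was then added for 24 h at 37 °C. Reporter signal was read by luminescence after 10 min with luciferase detection reagent.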
SMN2 splice up – qHTS Assay for Enhancers of SMN2 Splice Variant Expression | HEK293 SMN2-luciferase splicing reporter, luminescence, 30-36 h | Potency, µM (top dose mostly 46.1 µM), inactives show top-dose activity change, positive = activation, actives largely listed as activators | 210,000 compounds, 2.8% hits | AID 1458, 2008; also: % of control where 0% means no effect; nearly all actives have a fitted effect of over 55% in size
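HEK293 cells carry an SMN2 minigene-luciferase reporter in which exon 7 inclusion puts luciferase in frame. Cells were seeded at 2000 cells/well, attached for 10-12 hours, then exposed to compounds for 30-36 hours at 37C before ONE-Glo luminescence.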
FLuc modulator – qHTS profiling assay for firefly luciferase inhibitor/activator using purifed enzyme and Km concentrations of substrates (counterscreen for miR-21 project); Luciferin 4-monooxygenase (Photinus pyralis), P08659; purified FLuc, Km substrates, luminescence inhibition; Potency, µM (titrated, usually from 57.5 µM), without a hit: top-dose activity change, negative = inhibition, hits mostly inhibitors; 360,000 compounds, 6.9% hits; AID 588342, 2011;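 also: plate controls were vehicle for no effect and reference inhibitor for full effect; nearly all actives have a fitted effect of over 55% in size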
Target sequence (P08659 whole entry, looked up): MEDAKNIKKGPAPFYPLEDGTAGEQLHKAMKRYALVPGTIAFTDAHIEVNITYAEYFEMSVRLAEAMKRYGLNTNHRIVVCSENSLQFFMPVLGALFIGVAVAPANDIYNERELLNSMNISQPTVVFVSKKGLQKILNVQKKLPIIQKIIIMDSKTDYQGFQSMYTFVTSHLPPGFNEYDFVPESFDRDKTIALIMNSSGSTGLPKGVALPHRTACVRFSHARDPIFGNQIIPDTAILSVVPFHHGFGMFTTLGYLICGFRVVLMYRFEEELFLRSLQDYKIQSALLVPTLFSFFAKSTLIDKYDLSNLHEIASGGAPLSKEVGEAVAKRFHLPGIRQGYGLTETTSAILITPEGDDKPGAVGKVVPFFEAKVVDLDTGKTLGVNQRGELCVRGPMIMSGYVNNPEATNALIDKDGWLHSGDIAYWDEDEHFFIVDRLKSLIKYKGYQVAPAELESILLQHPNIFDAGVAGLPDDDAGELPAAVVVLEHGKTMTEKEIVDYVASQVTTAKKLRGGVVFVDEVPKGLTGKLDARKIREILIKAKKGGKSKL
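Purified P. pyralis luciferase, 10 nM final, with Km-level 10 uM D-luciferin and 10 uM ATP in 50 mM Tris acetate pH 7.5, 10 mM Mg acetate, 0.01% Tween-20, 0.05% BSA; 6-point qHTS titration about 60 µM downward; luminescence read.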
NPC1 promoter act – qHTS Assay for NPC1 Promoter Activators | Huh7 NPC1 promoter luciferase reporter, 24 h | Potency, µM (series often up to 9.22 µM), inactives show at the highest dose activation, hits mostly activators | 320,000 compounds, 2.4% hits; also: % of control where 0% means no effect; nearly all actives have a fitted effect of over 60% in size
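Readout is luciferase luminescence, reflecting NPC1 promoter activation in stably transfected Huh7 cells after 24 h compound exposure at 37 °C in reduced-serum medium with 10% FBS.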
ELG1 genotox – qHTS screen for small molecules that induce genotoxicity in human embryonic kidney (HEK293T) cells expressing luciferase-tagged ELG1 | HEK293T ELG1-luciferase reporter, luminescence, 16 h | Potency, µM (doses to about 46 µM), inactives show top-dose activity change, positive = activation, usual class: activators | 330,000 compounds, 1.3% hits | AID 504466, 2011; also: % of control where 0% means no effect; nearly all actives have a fitted effect of over 60% in size
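Luminescence read-out: rising ELG1-luciferase signal, reflecting elevated ELG1 protein under genetic stress, flags genotoxic compounds. Cells were treated for 16 hr at 37 °C before ONE-Glo detection.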
* hit, by the source's call; ? = inconclusive; nt = not tested or not shown; [ ] = remark or other dose. Calls follow the shape of the dose curve; as a rule, active = well fitted curve in the direction sought with a large enough effect; inconclusive = small, poorly fitted or top-dose-only effect, or another doubt; inactive = no such curve, though single readings can be large; an effect the other way counts as inactive or inconclusive. Potency is read from the fitted curve at half-maximal effect.

SMILES | Rab9 promoter act | SMN2 splice up | FLuc modulator | NPC1 promoter act | ELG1 genotox
CC1(C)CC(=O)c2sc(NC(=O)c3ccccc3)nc2C1 | 0.71µM* | 13µM* | 1.9µM* | 0.45µM* | ?
CC(Oc1ccccc1F)C(=O)NNC(=O)c1cccc(S(=O)(=O)N2CCN(C)CC2)c1 (stereo unspecified) | 9% | nt | 3% | 1% | 2%
O=C(CS(=O)(=O)c1nc(-c2ccc(Cl)cc2)cn1-c1ccccc1)Nc1ccc(F)cc1F | nt | 14µM* | 21µM* | nt | nt
c1cncc(-c2csc(-c3cccnc3)n2)c1 | 1% | nt | ? | -5% | -9%
CN(C)CCCNS(=O)(=O)c1ccc(N2CCN(Cc3ccc4c(c3)OCO4)CC2)c([N+](=O)[O-])c1 | -16% | nt | 2% | -19% | 1%
CCOc1ccc2cc(C#N)c(SCC(=O)N3CCOCC3)nc2c1 | 4µM* | 36% | ? | 4µM* | 2.6µM*
COc1cccc(N2CCN(C(=O)C3CCN(S(=O)(=O)c4ccc5c(c4)CC(C)N5C(C)=O)CC3)CC2)c1 (stereo unspecified) | -8% | nt | 3% | 1% | -8%
NC(=O)c1cc(Cl)ccc1OCC(=O)Nc1ccc2c(c1)OCO2 | 1.3µM* | nt | 0.85µM* | 1.4µM* | ?
COc1ccccc1CNC(=O)CN1c2cccc3cccc(c23)S1(=O)=O | -7% | nt | 24µM* | 1% | -1%
O=C(CN1CCN(S(=O)(=O)c2ccc(Cl)cc2)CC1)NC1CC1 | 1% | nt | 1% | -5% | -5%
CCC(=O)Oc1ccc(-c2nc3ccccc3c(=O)o2)cc1 | nt | -5% | 1.7µM* | nt | nt
O=C(Cc1ccccc1[N+](=O)[O-])OCN1C(=O)c2ccccc2C1=O | 10% | nt | 9.5µM* | -10% | 5%
CCOC(=O)c1sc(/N=C/c2ccc(O)cc2O)cc1C | 9% | -2% | 1.3µM* | 10% | 7%
CN(C)CCNC(=O)c1ccc(Cn2c(SCc3ccc(F)cc3)nc3cccnc32)cc1 | nt | nt | 6µM* | nt | nt
COc1cccc2[nH]c3c(N4CC(C)CC(C)C4)ncnc3c12 (stereo unspecified) | -1% | -18% | -12% | -1% | -6%
CCOC(=O)c1ccc(NC(=O)CCc2nc(-c3ccc(Cl)cc3)no2)cc1 | -15% | -19% | -4% | -5% | 1%
CSc1nnc(NC(=O)c2ccco2)s1 | 22% | nt | -19% | ? | 17%
Cc1cccc(C(=O)NCC(=O)OCc2nc(N)nc(Nc3ccccc3C)n2)c1 | nt | nt | nt | nt | 1%
CCNc1ncc2nc(-c3ccc(Cl)cc3)c(=O)n(C3CC3)c2n1 | nt | 3% | nt | nt | nt
Cc1[nH]c2ccccc2c1C(=O)C(=O)Nc1ccc2c(c1)OCCO2 | ? | nt | 15µM* | ? | 17%
COc1ccc(C(=O)Nc2ccc(Cl)cn2)cc1S(=O)(=O)N1CCCC1 | -2% | nt | -8% | -1% | -3%
COc1ccc(/C=N/Nc2ccccn2)c(OC)c1OC | ? | ? | 17µM* | ? | ?
O=C(NCCN1CCOCC1)c1ccc(-c2ccccc2)cc1 | 5% | 8% | -23% | 6% | 16%
O=C(N/N=C/c1ccc([N+](=O)[O-])o1)c1cn(-c2ccccc2)nc1-c1ccc(Cl)cc1 | 3% | -9% | 2% | -7% | 7%
COc1ccc(/C=C/c2nnc(NC(C)=O)s2)cc1 | 0.13µM* | nt | 1.9µM* | 1.1µM* | 2.3µM*
SMILES | Rab9 promoter act | SMN2 splice up | FLuc modulator | NPC1 promoter act | ELG1 genotox
COc1ccc(NC(=O)C2CCCN(C(=O)Nc3ccc(F)cc3)C2)cc1 (stereo unspecified) | 4% | nt | 0% | 2% | 5%
CCOC(=O)CSc1nc2cc3c(cc2cc1C#N)OCO3 | -30% | 13µM* | 3% | ? | 23µM*
O=C(NC1CCCCC1)c1cc2nc(-c3ccco3)cc(C(F)(F)F)n2n1 | -3% | -8% | -2% | -7% | -7%
N/N=C1/CC(=O)NC(=O)N1 | nt | -9%[9.22 µM] | nt | nt | nt
Cc1cc2ncn(C(=O)c3ccc4c(c3)OCO4)c2cc1C | 8% | -14% | ? | -13% | 3%
C(=N\N(c1ccccc1)c1ccccc1)/c1ccc2c(c1)OCO2 | -7% | -15% | -1% | 0% | -4%
O=C(Nc1ccc(N2CCOCC2)c(Cl)c1)c1ccc(Cl)cc1 | 29% | -86% | 17µM* | 14% | -16%
COc1cc(C)c(NC(=O)Cc2ccsc2)cc1OC | 4% | nt | -2% | 2% | -3%
O=C(NCc1ccc(F)cc1)c1nc(-c2cccs2)no1 | -2% | 9% | -6% | 0% | 3%
COc1ccc(NC(=O)c2oc3ccccc3c2NC(=O)c2ccc3c(c2)OCO3)cc1 | 16% | 23% | 9.5µM* | 12% | 1%
Cc1cccc(OCCCn2c(=O)sc3ccccc32)c1 | 3.2µM* | -5% | 21µM* | 6% | ?
CCCCOc1ccc(S(=O)(=O)Nc2ccc(-c3ccc(N4CCCCCC4)nn3)cc2)cc1 | nt | nt | -4% | nt | nt
CN(C)c1cccc(C(=O)NC2CCCCCC2)c1 | 3.2µM* | 13µM* | 13µM* | ? | 18µM*
O=C(COC(=O)c1ccccc1F)Nc1ccc2c(c1)OCCO2 | -4% | nt | 0.48µM* | 1% | 5%
O=C(Nc1cccc(NC(=O)c2ccc(F)cc2)c1)c1ccc(F)cc1 | 14% | nt | -2% | 1% | 7%
COc1cccc(Nc2nc(-c3ccccc3)nc3ccccc23)c1 | -1%[1.84 µM] | nt | -14% | -5% | -9%
CC(NC(=O)C1CCN(C(=O)c2ccc(-n3ccc4ccccc43)s2)CC1)c1ccccc1 (stereo unspecified) | nt | nt | 13µM* | nt | nt
CC(=O)c1ccc(NC(=S)N2CCCC(CO)C2)cc1 (stereo unspecified) | ? | 16µM* | 8.5µM* | ? | ?
O=C(Nc1nc2ccccc2[nH]1)c1cccc(Cl)c1 | 0.71µM* | nt | 2.1µM* | 1µM* | 16µM*
CCOC(=O)c1cc(C(=O)Nc2cccc(C)c2)nn1C | 1.4µM* | 13µM* | 4.8µM* | 1.6µM* | ?
Cc1cc(NC(=O)c2ccc(C)c(C)c2)no1 | 2.8µM* | nt | 24µM* | 3.5µM* | ?
O=C1CC(Sc2nnc(-c3ccccc3O)o2)C(=O)N1c1ccccc1 (stereo unspecified) | 1% | -17% | ? | -1% | -3%
CC(Sc1ncnc2c1cnn2-c1ccccc1)C(=O)NCC1CCCO1 (stereo unspecified) | -4% | nt | ? | -5% | 2%
CCCCOC(=O)Nc1ccc(C(N)=O)cc1 | ? | ? | 15µM* | ? | 23µM*
CC(C)c1ccc(/C=C2\SC(=O)N(CC(=O)NCCCn3ccnc3)C2=O)cc1 | 3.5µM* | nt | 0.6µM* | ? | ?
SMILES | Rab9 promoter act | SMN2 splice up | FLuc modulator | NPC1 promoter act | ELG1 genotox
Cc1noc(C)c1C(=O)Nc1sc(C)c(-c2ccccc2)c1C#N | -3% | -117% | -2% | -1% | -26%
COc1ccc(CCNC(=O)c2nn(C)cc2Cl)cc1 | 19% | 11µM* | ? | 20% | ?
CN1CCN(C(=O)c2cc(COc3ccc(F)cc3Cl)on2)CC1c1ccccc1 (stereo unspecified) | -2% | nt | -7% | -2% | -2%
Clc1ccc(-c2cc(CSc3cccc(Cl)c3)on2)cc1 | -3% | -18% | ? | 1% | 10%
Cc1cccc(Oc2ccc(NC(=O)c3ccccc3C(=O)O)cc2)c1C | -2% | -14% | 19µM* | 0% | -2%
Cn1c(=O)c2c(SCC(=O)NCc3ccco3)nc(-c3cccc(F)c3)nc2n(C)c1=O | nt | nt | -5% | nt | nt
